# Bioassay records (PubChem)
# AmpC no deterg = inhibitors of E. coli AmpC beta-lactamase without detergent | AmpC nitrocefin hydrolysis, absorbance 480 nm, 0.0001% Triton | Potency, µM (titrated, usually from 57.1 µM), inactives show at the top dose activity change, negative = inhibition, most hits filed as inhibitors | 0.52% of 330,000 active;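 note: plate controls were no compound for no effect and no enzyme for full effect; nearly all actives have a fitted effect of over 20% in size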
# Target sequence (P00811 whole entry, looked up): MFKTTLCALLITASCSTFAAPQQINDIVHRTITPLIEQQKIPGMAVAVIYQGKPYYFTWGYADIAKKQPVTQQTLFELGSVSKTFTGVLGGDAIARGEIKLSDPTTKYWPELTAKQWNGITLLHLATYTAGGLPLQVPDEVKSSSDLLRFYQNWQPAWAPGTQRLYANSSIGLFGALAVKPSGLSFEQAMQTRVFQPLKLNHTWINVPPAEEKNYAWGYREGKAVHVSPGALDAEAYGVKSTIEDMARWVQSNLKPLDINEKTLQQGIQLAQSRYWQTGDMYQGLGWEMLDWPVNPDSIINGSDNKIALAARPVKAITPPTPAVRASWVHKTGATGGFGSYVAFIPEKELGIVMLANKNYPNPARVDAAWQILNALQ
#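 20 mM phosphate pH 7.0 + 0.01% (detergent screen) or 0.0001% Triton X-100; 5.3 nM AmpC reagent; cpd preinc 15 min RT; nitrocefin (800 uM stock) to start; A480 q20 s × 4 min; Activity was normalised to no-enzyme and no-compound control wells.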
# AmpC detergent = inhibitors of E. coli AmpC beta-lactamase with detergent; P00811; AmpC hydrolysis of nitrocefin, absorbance 480 nm, 0.01% Triton; Potency, µM (highest dose often 114 µM), inactives show at the top dose activity change, negative = inhibition, most hits filed as inhibitors; 0.041% of 370,000 active;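 note: 0% = no-compound wells and -100% = no-enzyme wells; nearly all actives have a fitted effect of over 25% in size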
#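 AmpC (5.3 nM in the dispensed reagent) in 20 mM phosphate pH 7.0 with 0.01% (detergent screen) or 0.0001% Triton X-100 was preincubated with compounds for 15 min at room temperature. Nitrocefin was then added from an 800 uM solution, and hydrolysis was followed at 480 nm.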
# Sm TGR block = blocks Schistosoma mansoni thioredoxin glutathione reductase | Q962Y6 | purified TGR, DTNB reduction, TNB absorbance 405 nm | Potency, µM (titrated, usually from 114 µM), for inactives: at the highest dose activity change, negative = inhibition, hits mostly inhibitors | 3% of 360,000 active | AID 485364; note: nearly all actives have a fitted effect of over 60% in size
#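 Kinetic colorimetric format: TGR-catalysed, NADPH-driven DTNB reduction monitored via TNB absorbance. Enzyme dispensed at 20 nM; compound exposure 15 min at room temperature before reaction start.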
# Active calls of the source: *; ? = inconclusive; / = not tested or not shown; [ ] = remark or other dose. In the library only some 3.3% were active in any assay of this set; here they are far more common. Calls come from the whole dose curve; as a rule, active = well fitted curve in the direction sought with a large enough effect; inconclusive = small, poorly fitted or top-dose-only effect, or another doubt; inactive = no such curve, though single readings can be large; an effect the other way counts as inactive or inconclusive. Unless noted, % is set by controls: 0 for no effect and ±100 for the full control effect; potency is the fitted concentration of half-maximal effect.
SMILES,AmpC no deterg,AmpC detergent,Sm TGR block
Cc1cccc(CNC(=O)CSCc2cnn(-c3ccccc3)c2-n2cccc2)c1,/,16%,3%
CCC1=NN2C(=N)/C(=C\c3cccn3-c3ccc(C)cc3C)C(=O)N=C2S1,25µM*,?,-1%
O=C(CSCn1nnc2c(=O)[nH]c(Cc3ccc(F)cc3)nc21)Nc1cccc(C(F)(F)F)c1,/,11%,-3%
Cc1nc(CC(=O)Nc2ccc(N(C)C)cc2)cs1,/,18%,-1%
O=C1N=c2ccccc2=C1c1c(O)n(-c2cccc(F)c2)[nH]c1=O,-50%,1%,22µM*
CC(=O)c1cccc(NC(=O)Cc2cccs2)c1,-34%,-11%,-34%
CCOc1ccc(OC(=O)c2sc3ncn(Cc4cccc(F)c4)c(=O)c3c2C)cc1,/,5%,13%
O=C(Nc1ccc(Br)cc1)c1ccccc1CC[N+](=O)[O-],?,2%,-6%
COc1ccc(N(CC(=O)NCCc2ccccc2)S(=O)(=O)c2ccccc2)c(OC)c1,/,0%,-3%
Cc1cc(NC(=O)CSCC(=O)OCC(=O)c2cccc(Br)c2)no1,32µM*,1%,-8%
CC(CNC(=O)C1CCN(C(=O)N2CCOc3ccc(Cl)cc32)CC1)c1ccccc1 (stereo not drawn),/,-2%,-7%
Cc1cc(SCC(=O)Nc2ccc(C(F)(F)F)cc2)nc(=O)[nH]1,/,4%,-5%
CCNC(=O)COC(=O)c1cc(-c2ccco2)nc2ccccc12,-22%,0%,16µM*
O=S(=O)(c1ccc(NC(=S)Nc2ccc3c(c2)OCO3)cc1)N1CCOCC1,-20%,9%,?
COc1cc(C2C=C(C(=O)O)Nc3ncnn32)ccc1O (stereo not drawn),/,17%,2%
CCC(=O)NCCC(c1ccco1)c1ccccc1OC (stereo not drawn),142%,?,25µM*
O=C(Nc1sc2c(c1C(=O)NCc1ccco1)CCCC2)c1cc(=O)c2ccccc2o1,/,-1%,-20%
Cc1ccc2nc(Cl)c(C3CC(c4ccco4)=NN3S(C)(=O)=O)cc2c1 (stereo not drawn),21%,0%,14µM*
COc1ccccc1C(=O)Nc1cccc(C(=O)OCc2cc(=O)n3cc(C)sc3n2)c1,/,-10%,1%
Cc1ccc(C)c(NS(=O)(=O)c2ccc3oc(=O)ccc3c2)c1,-2%,5%,10%
O=C(NC1CCCC1)C(c1cccs1)N(Cc1ccco1)C(=O)c1csnn1 (stereo not drawn),-15%,2%,35µM*
Cc1cccc(Nc2ncc3c(n2)CC(c2ccco2)CC3=O)c1 (stereo not drawn),-27%,-16%,-3%
CCC(=O)Nc1cccc(NC(=O)c2ccc3c(c2)OCO3)c1,0.14µM*,2%,4%
S=C(NCCc1ccccc1)Nc1ccc(Cl)cc1Cl,-20%,-8%,1%
Oc1ccc(/C=N/Nc2ccc(Cl)nn2)c(O)c1O,-22%,1%,14µM*
SMILES,AmpC no deterg,AmpC detergent,Sm TGR block
COc1ccc(Cn2cc(C(=O)c3ccc(C)c(C)c3)c(=O)c3ccccc32)cc1,/,10%,10%
Cc1cccc(-c2nc(CS(=O)CC(=O)NCCc3ccc(Cl)cc3)c(C)o2)c1 (stereo not drawn),139%,?,?
CCc1cccc(NC(=O)CSc2n[nH]c(-c3ccccc3Cl)n2)c1,/,-2%,7%
Oc1ccc(NCc2ccccc2OCc2ccc(Cl)cc2)cc1,/,-1%,45µM*
Cc1ccc(NC(=O)c2c(C)oc3ccc(O)c(CN4CCCCCC4)c23)c(C)c1,/,19%,-3%
CC(C)Oc1ccc(CNC(=O)c2ccc(CS(=O)c3cccc(Cl)c3)o2)cc1 (stereo not drawn),/,-5%,?
O=C(/C=C/c1ccccc1)Nc1scc(-c2ccccc2)c1C(=O)O,-37%,-6%,17%
CCCCN(C)S(=O)(=O)c1cc(-c2nnc3c4ccccc4c(C)nn23)ccc1C,/,-2%,5%
Cc1ccc(CNC(=O)CSc2ccsc2[N+](=O)[O-])cc1,-32%,-5%,?
CCC(=O)Nc1ccccc1-c1nc2ccccc2n(CC(=O)c2ccc(C)cc2)c1=O,/,14%,-1%
Cc1cc(NS(=O)(=O)c2ccc(NC(=O)c3ccco3)cc2)nc(C)n1,-18%,?,-25%
NC(=S)Nc1ccc(Cl)c(Cl)c1,-19%,-7%,11%
COC(=O)C1=C(C)OC(N)=C(C#N)C1c1ccc(OC)c(CSc2ccccn2)c1 (stereo not drawn),0.22µM*,1%,?
O=C(O)CCc1nc(-c2cccs2)no1,-39%,?,7%
O=C(Nc1cccc(Cl)c1)c1cccc(Oc2ccc([N+](=O)[O-])cc2Cl)c1,?,-18%,-8%
CN(Cc1ccccc1)c1nc2c(S(=O)(=O)c3ccccc3)nnn2c2ccsc12,/,16%,10%
NS(=O)(=O)c1ccc(N=Nc2c[nH]c(=O)c(O)c2)cc1,-27%,-15%,8.9µM*
CC(C)(C)OC(=O)N1CCC(c2c(C(=O)N3CCN(c4ccccn4)CC3)cnn2-c2cccc(F)c2)CC1,/,23%,4%
CC(C)(C)c1ccc(C(=O)NCCc2ccccc2)cc1,-20%,-3%,3%
Cc1ccccc1CN(C)C1CCN(C)CC1,8%,-9%,3%
NS(=O)(=O)c1ccc(CNC(=O)/C=C/c2ccco2)cc1,-37%,4%,1.6µM*
COc1ccc(C(=O)N/C(=C/c2ccco2)C(=O)NCc2ccco2)cc1,-9%,-7%,?
COc1ccc(Cn2c(=O)c3oc4ccccc4c3n(Cc3ccccc3)c2=O)cc1,/,21%,3%
COC(=O)c1ccccc1NC(=O)Cn1cc(S(=O)(=O)Cc2ccccc2F)c2ccccc21,/,3%,-1%
CCCCn1cc(S(=O)(=O)c2ccc(C)c(C)c2)c(=O)c2cc(F)c(N(CC)CC)cc21,/,12%,0%
SMILES,AmpC no deterg,AmpC detergent,Sm TGR block
O=C(c1sc2ccccc2c1Cl)N(Cc1ccco1)C1CCS(=O)(=O)C1 (stereo not drawn),42%,?,32µM*
COc1ccc(C2=NN(C(=O)CSc3nc4ncc(Cl)cc4[nH]3)C(c3ccco3)C2)cc1 (stereo not drawn),-31%[11.4 µM],?,28µM*
COc1cccc(Cn2c(=O)n(-c3ccc(C)c(F)c3)c(=O)c3sc4ccccc4c32)c1,/,18%,2%
CCOC(=O)C1=C(CN2CCSCC2)NC(=O)NC1c1ccc2c(c1)OCO2 (stereo not drawn),-9%,?,4%
O=C(COc1ccccc1F)Nc1ccccc1OCc1cc(=O)n2ccccc2n1,/,6%,0%
Cc1ccc(-c2[nH]ncc2/C=N/n2c(COc3ccccc3C)nc3ccccc3c2=O)cc1,8.9µM*,-9%,7%
CCOC(=O)N1CCN(C(=O)CSCC(=O)N=c2sc3ccccc3n2C)CC1,/,5%,16µM*
CC(=O)N(Cc1cccnc1)c1nc2ccc(F)cc2s1,/,-1%,6%
COc1ccccc1C(CC(=O)Nc1nccs1)c1ccco1 (stereo not drawn),-45%,?,50µM*
